Data on 97 molecules can be found in PubChem BioAssay AID1851 (National Center for Advancing Translational Sciences (NCATS), 2009).

Several values for one entry are separate records, joined by “and”; a condition that tells them apart may be missing. Equal values may be shown once. About 5,700 (36%) of roughly 16,000 compounds were called active. Another 24% or so got no clear call; they are omitted. The list shows a part of the results. A number with no mark means an inactive call. The call rests on the fitted dose curve; in most records, active means well fitted curve in the direction sought with a large enough effect; inconclusive means small, poorly fitted or top-dose-only effect, or effect the other way; inactive means no such curve, though single readings can be large or run the other way.
On the % scale 0 is the no-effect control and ±100 the full control effect.

The target in the test is Cytochrome P450 1A2 (Homo sapiens) (UniProt P05177). Kind of test: Cytochrome panel assay with activity outcomes. The note with it: recombinant CYP, pro-luciferin dealkylation, luminescence, p450-cyp1a2; series mostly up to 57.1 µM.
Cytochrome P450 1A2 (Homo sapiens), sequence (P05177 whole entry, looked up): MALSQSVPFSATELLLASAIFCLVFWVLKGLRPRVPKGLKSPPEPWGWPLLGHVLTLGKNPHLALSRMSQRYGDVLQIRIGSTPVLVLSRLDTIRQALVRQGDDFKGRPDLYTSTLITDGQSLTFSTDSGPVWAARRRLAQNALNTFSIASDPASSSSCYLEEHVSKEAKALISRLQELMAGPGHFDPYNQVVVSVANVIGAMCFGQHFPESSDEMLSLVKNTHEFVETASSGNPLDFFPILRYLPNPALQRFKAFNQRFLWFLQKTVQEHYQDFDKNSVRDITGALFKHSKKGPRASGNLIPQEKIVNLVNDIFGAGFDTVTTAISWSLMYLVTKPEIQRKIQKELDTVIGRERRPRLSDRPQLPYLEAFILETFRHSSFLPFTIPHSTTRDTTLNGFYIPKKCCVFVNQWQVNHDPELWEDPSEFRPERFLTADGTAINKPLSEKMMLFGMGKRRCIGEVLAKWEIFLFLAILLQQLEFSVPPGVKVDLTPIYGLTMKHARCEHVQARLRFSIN
Take `CO/N=C(\C(=O)N[C@@H]1C(=O)N2C(C(=O)O)=C(COC(N)=O)CS[C@@H]12)c1ccco1`: the AC50 (commonly the concentration at which the activity in the assay is half-maximal) was “inactive”. Same read-out and setting: next, `CCn1c(C)nc2c1C(=O)c1ccccc1C2=O`: 0.447 µM (active). The same measure, in the same setting: next, `CCO/C(C)=N/n1c2nc3ccccc3nc2c2c(=O)n(CC(C)C)c(C)nc21`: “inactive”. As to `Cc1ccc(-n2ncc3c2ncn2nc(-c4ccco4)nc32)c(C)c1`, the AC50 entry was “inactive”.

Turning to `C/C(=N/NC(=O)Cc1cccn1C)c1ccccc1`, the half-maximal activity concentration (AC50) was 20 µM (active). For `O=C(O)c1cc(-c2ccc(-c3ccc(-c4cc(C(=O)O)c5cc(Cl)ccc5n4)cc3)cc2)nc2ccc(Cl)cc12`, the activity, negative = inhibition was -18.1% [at 2.29 µM]. As to `CCc1nc(SCC(=O)c2ccc(Cl)s2)c2oc3ccccc3c2n1`, the AC50 was 0.251 µM (active).

Regarding `CC(=O)N(CC(O)CN(C(C)=O)c1c(I)c(C(=O)NC[C@@H](O)CO)c(I)c(C(=O)NC[C@@H](O)CO)c1I)c1c(I)c(C(=O)NC[C@@H](O)CO)c(I)c(C(=O)NC[C@@H](O)CO)c1I`, the AC50 result is “inactive”. On to `CCN1C(=O)/C(=C/C=C2/SCCN2C)SC1=S`, for which the AC50 is 1 µM (active). On to `COc1ccccc1CCn1c(=O)c(-c2ccc(Cl)cc2)nc2cncnc21`, for which the AC50 is 0.631 µM (active). On to `COc1cccc(-c2nnc3sc(-c4ccc(C)cc4)nn23)c1`, for which the AC50 is 7.08 µM (active). On the same count and under the same terms, next, `CC(=O)N(CC(=O)O)c1ccccc1C(=O)O`: “inactive”. Regarding `CC(C)(C)NC[C@H](O)c1cc(O)cc(O)c1`, the AC50 entry is “inactive”.

As to `CCCNC(=O)OC[C@@H]1O[C@H](CCO/N=C\C[C@H]2C=C[C@H](OC(C)=O)[C@@H](COC(C)=O)O2)C=C[C@@H]1Oc1ccc(OC)cc1`, the activity, negative = inhibition was -4.67% [at 11.4 µM]. Take `O=C(CSc1nc(-c2ccccc2)cs1)N1CCc2ccccc21`: the AC50 is 2.51 µM (active). In the case of `C[N+]1(C)CCC[C@@H](OC(=O)C(O)(c2ccccc2)c2ccccc2)C1`, the activity, negative = inhibition is -8.79% [at 25.6 µM].

Turning to `CS(=O)(=O)N1CCC[C@@]2(CCN(C(=O)Nc3cccc(F)c3)C2)C1`, the AC50 result is “inactive”. As for `O=C1SC(c2ccccc2)=C/C1=C\N1CCCCC1`, the AC50 is 1 µM (active). Take `O=C(Nc1ccc(-c2nc3ccccc3o2)cc1)c1ccc(N2CCOCC2)c([N+](=O)[O-])c1`: the AC50 result is “inactive”. Take `O=C(NC(=S)N(CCCCO)C1CCCCC1)c1sc2ccccc2c1Cl`: the AC50 was 1.26 µM (active). Same read-out and setting: next, `COC(=O)[C@@]1(Cc2ccc(F)cc2)[C@H]2c3cc(C(=O)N(C)C)n(Cc4ccc(C(F)(F)F)nc4)c3C[C@H]2CN1C(=O)c1ccccc1`: “inactive”; `Cc1ccc(NC(=O)C2CCN(S(C)(=O)=O)CC2)cc1`: “inactive”; `Cc1ccc(-n2c(O)cnc2Nc2nc(C)cc(C)n2)cc1`: 5.01 µM (active). For `Clc1ccc(-c2nnc(CCc3ccccc3)o2)c(Cl)c1`, the concentration at half-maximal activity (AC50) is 0.708 µM (active). On the same count and under the same terms, next, `CN(Cc1ccco1)c1ccnc(-c2ccccc2C(F)(F)F)n1`: 2.51 µM (active). As for `C1CCC(N=C(NC23CC4CC(CC(C4)C2)C3)N2CCOCC2)CC1`, the AC50 entry was “inactive”.

Take `CCC(C(=O)NC(C)(C)C)N(C(=O)Cn1nnc(-c2cccs2)n1)c1cnc2ccccc2c1` (configuration not stated): the AC50 result is “inactive”. In the case of `Cc1ccc(CS(=O)(=O)Cc2ccc(C(=O)NCC3CCCO3)o2)cc1` (configuration not stated), the AC50 result was “inactive”.

In the case of `O=C1N=C(N2CCOCC2)S/C1=C/c1cccs1`, the AC50 was 5.62 µM (active). On the same count and under the same terms, next, `O=C(CCC(=O)Nc1ccccc1)NNC(=O)c1cccs1`: “inactive”. For `O=C(O)[C@H]([C@H]1NCCS1)N1Cc2ccccc2C1`, the activity, negative = inhibition is -13.4% [at 2.29 µM]. For `CC(=O)N1N=C(c2cccc([N+](=O)[O-])c2)OC1c1ccccc1Cl` (configuration not stated), the AC50 was 14.1 µM (active).

Take `COc1ccc([C@@H]2Sc3ccccc3N(CCN(C)C)C(=O)[C@@H]2OC(C)=O)cc1`: the AC50 entry is “inactive”. In the case of `COC(=O)Cn1c(CN(Cc2ccccc2)Cc2ccccc2)nc2c1c(=O)[nH]c(=O)n2C`, the AC50 result is “inactive”. `CCn1c(SCc2cccc(C)c2)nnc1-c1ccc(C)cc1`: the AC50 was 17.8 µM (active). Same read-out and setting: next, `c1ccc(-c2nccc(-c3ccc(-n4cnc5ccccc54)cc3)n2)nc1`: 10 µM (active). On to `COc1ccc(C(=O)Nc2ccc(F)cc2F)cc1OC`, for which the concentration at half-maximal activity (AC50) is 14.1 µM (active). For `O=c1cc(N2CCN(c3ccccc3)CC2)[nH]c(=O)n1C1CCCCC1`, the AC50 entry was “inactive”. Consider `Cc1ccc(C(=O)N/N=C/c2cc(C)n(-c3ccc(Br)cc3)c2C)cc1[N+](=O)[O-]`, for which the AC50 entry is “inactive”. Turning to `COc1cccc(CSc2nnc(C(F)(F)F)n2Cc2ccc(F)cc2)c1`, the AC50 is 11.2 µM (active). As to `O=C(Nc1nnc(SCc2ccc(Cl)cc2Cl)s1)C1COc2ccccc2O1` (configuration not stated), the AC50 entry was “inactive”.

As for `COC(=O)[C@H]1C[C@@H]1[C@H](NC(=O)OCc1ccccc1)c1ccccc1`, the AC50 was 0.126 µM (active). Consider `CN(c1ccc(C(=O)NC2CC3CCC2C3)cc1)S(C)(=O)=O` (configuration not stated), for which the AC50 entry is “inactive”. For `NC[C@@H]1O[C@H](O[C@@H]2[C@H](O[C@@H]3O[C@H](CO)[C@@H](COC[C@H]4O[C@@H](CN)[C@@H](O)[C@@H](O)[C@@H]4N)[C@@H]3O)[C@@H](O)[C@@H](N)C[C@H]2N)[C@@H](N)[C@H](O)[C@@H]1O`, the AC50 entry is “inactive”. In the case of `Cc1cc(NC(=O)C2CCCCC2)nc2c1c(=O)oc1ccccc12`, the AC50 is 3.16 µM (active). Consider `CCCN(CCC)CCc1cccc2c1CC(=O)N2`, for which the AC50 entry was “inactive”. The same measure, in the same setting: next, `Cc1onc(-c2c(Cl)cccc2Cl)c1C(=O)Nc1ccc2c(c1)OCO2`: 3.16 µM (active). On the same count and under the same terms, next, `Cc1ccc2nc(N3CCN(S(=O)(=O)c4ccc5c(c4)OCCO5)CC3)c(C#N)cc2c1`: “inactive”. For the molecule `COc1ccccc1CN1CCCC2(CCN(C(=O)c3cccn3C)CC2)C1`, the AC50 result was “inactive”. As to `CC(C)=NO[C@@H](C)CN1CCCCc2nc(C)c(C)cc21`, the activity, negative = inhibition is -10.5% [at 11.4 µM].

Consider `COc1cccc(-c2ccc3ncnc(NCc4cccs4)c3c2)c1`, for which the AC50 was 0.501 µM (active).

Turning to `O=C(N/N=C/c1ccc(Br)s1)c1ccccc1[N+](=O)[O-]`, the AC50 was 14.1 µM (active).

As to `N=C(N)c1ccc(N)cc1`, the AC50 entry was “inactive”. The same measure, in the same setting: next, `CN(C)c1ncc2nc(-c3ccccc3)c(=O)n(C3CC3)c2n1`: 2.51 µM (active).

On to `COc1ccc(NC(=O)CCOc2ccccc2)cc1`, for which the AC50 was 3.55 µM (active). On the same count and under the same terms, next, `Cc1ccc(C(=O)COC(=O)CNC(=O)C(c2ccccc2)c2ccccc2)cc1[N+](=O)[O-]`: “inactive”; `O=C(O)CCC(=O)Nc1ccc(C(=O)N2CCCCC2)cc1`: “inactive”.

Take `CCC(C)C(NC(=O)OCc1ccccc1)C(=O)OCN1C(=O)c2ccccc2C1=O` (configuration not stated): the AC50 result was “inactive”.

Turning to `N=C(N)SCCc1cnc[nH]1`, the AC50 entry is “inactive”.

`COc1ccc(Cc2n[nH]c(=O)c3ccccc23)cc1OC`: the AC50 entry was “inactive”.

Consider `O=C(C[C@@H]1C=Cc2ccccc2N1C(=O)c1ccccc1)c1ccccc1`, for which the activity, negative = inhibition is -23.2% [at 2.29 µM]. Same read-out and setting: next, `O=C(O)/C=C\C(=O)Nc1ncn[nH]1`: -8.55% [at 11.4 µM]; `Nc1nc(-c2ccccc2)c(-c2ccccc2)c(-c2nc(N)nc(-c3ccccc3)c2-c2ccccc2)n1`: -4.5% [at 11.4 µM]. Consider `Cc1ccc(NC(=O)/C(=C\c2ccc([N+](=O)[O-])cc2)NC(=O)c2ccccc2)cc1`, for which the AC50 entry is “inactive”.

On to `Cc1cc(C)n2c(SCC(=O)N(C)C3CCS(=O)(=O)C3)nnc2n1` (configuration not stated), for which the AC50 result is “inactive”. Turning to `CNc1ncnc2c1ncn2[C@@H]1O[C@H](CO)[C@@H](O)[C@@H]1O`, the AC50 entry was “inactive”.

On to `FC(F)(F)c1cc(CN2CC3(CCNCC3)C2)cc(C(F)(F)F)c1`, for which the AC50 result is “inactive”. Regarding `OCCNc1nc(NCCC2=CCCCC2)nc(N2CCOCC2)n1`, the AC50 is 0.708 µM (active). As for `COc1cccc(CNCc2ccc(SC)cc2)c1OC`, the AC50 was 15.8 µM (active).

In the case of `O=C(Cc1c[nH]c2ccccc12)OCC(=O)c1ccccc1`, the AC50 was 12.6 µM (active).

With `CC(C)C12CN3CC(C(C)C)(CN(C1)C3c1ccco1)C2=O` (configuration not stated), the AC50 entry was “inactive”. On to `O=C(O)/C=C\c1cnc[nH]1`, for which the AC50 entry is “inactive”.

For `Brc1ccc(/C=C/C=N/Nc2nc3ccccc3s2)cc1`, the AC50 was 2.24 µM (active). Same read-out and setting: next, `COc1ccc2c(c1)CCCC21NC(=O)N(CC(N)=O)C1=O` (configuration not stated): “inactive”. For the molecule `CC[C@H]1C2=C3C(CC[C@H]4C(OCc5ccc(F)cc5C(F)(F)F)OC[C@](C)([C@@H]34)N(C(=O)OC(C)(C)C)C2)C(COC)C1COC` (some centres not stated), the AC50 entry is “inactive”. With `CCCCN(C(=O)NC(=O)Nc1ccccc1OCC)S(C)(=O)=O`, the AC50 is 20 µM (active). Turning to `COc1ccc(NC(=O)C2c3cc(OC)c(OC)cc3C(=O)N(C)C2c2cccnc2)cc1OC` (configuration not stated), the AC50 entry was “inactive”. With `CC(C)NC(=O)N1CC[C@@]2(CCCN(S(C)(=O)=O)C2)C1`, the AC50 result is “inactive”.

In the case of `COc1cc(NC(=O)Cc2c(C(=O)O)[nH]c3ccccc23)cc(OC)c1OC`, the AC50 entry is “inactive”. For the molecule `CN(C)c1ccc(/C=C2/C(=O)Nc3ccccc32)cc1`, the AC50 is 0.1 µM (active). On to `S=c1nc[nH]c2c1ncn2Cc1ccco1`, for which the activity, negative = inhibition is -16.3% [at 11.4 µM].

As for `Cc1cc(OC(=O)c2cc(F)c(F)cc2Cl)nc(C)n1`, the AC50 result was “inactive”. Still for that read-out and setting: next, `C/C=C\C[C@H](C)[C@H](O)[C@H]1C(=O)N[C@@H](CC)C(=O)N(C)CC(=O)N(C)[C@@H](CC(C)C)C(=O)N[C@@H](C(C)C)C(=O)N(C)[C@@H](CC(C)C)C(=O)N[C@@H](C)C(=O)N[C@@H](C)C(=O)N(C)[C@@H](CC(C)C)C(=O)N(C)[C@@H](CC(C)C)C(=O)N(C)[C@@H](C(C)C)C(=O)N1C`: “inactive”; `N#CCCn1c(=O)c(-c2cccc(C#N)c2)nc2cnc(Oc3cccc(Cl)c3)nc21`: “inactive”. For the molecule `Cc1cc2nnc(SCC(=O)OC(C)C)n2c2ccccc12`, the concentration at half-maximal activity (AC50) was 14.1 µM (active). As to `C=CCN1CCc2cc(O)c(O)cc2[C@H](c2ccccc2)C1`, the AC50 entry was “inactive”. For `CCCCOC(=O)Nc1ccccc1C(=O)OC`, the concentration at half-maximal activity (AC50) is 2 µM (active). Take `Cc1nc2c(n1C1CCCCC1)C(=O)c1ccccc1C2=O`: the half-maximal activity concentration (AC50) was 6.31 µM (active). For `N#Cc1c[nH]n2c(=O)c3c(nc12)CCCC3`, the AC50 result was “inactive”. As for `CNC(=S)NNC(=O)c1sccc1OCc1ccc(C)cc1`, the AC50 was 5.01 µM (active). The same measure, in the same setting: next, `CC(C)(C)NS(=O)(=O)c1ccc(NC(=O)NC2CCCCC2)cc1`: “inactive”. In the case of `O=C(N/N=C/c1cccc([N+](=O)[O-])c1)c1cc2c(ccc3ccccc32)o1`, the AC50 was 0.355 µM (active). As for `O=C(Nc1ccc2ccccc2c1)c1onc2c1CCCC2`, the half-maximal activity concentration (AC50) is 4.47 µM (active). As to `COc1ccc2[nH]c(-c3ccccc3)c(CCNC(C)=O)c2c1`, the concentration at half-maximal activity (AC50) was 1.26 µM (active).

For `c1ccc2nc(C3=NCCN3)ccc2c1`, the AC50 is 5.01 µM (active) and 794 nM (active).

Consider `CCCNC(=O)CSc1nc(-c2cccs2)cc(C(F)(F)F)n1`, for which the AC50 was 2.51 µM (active).

As to `[O-][N+]1(CC[N+]2([O-])CCCCC2)CCCCC1`, the activity, negative = inhibition is -3.29% [at 11.4 µM].
